DT40 TDP1 CPT: qHTS for Inhibitors of human tyrosyl-DNA phosphodiesterase 1 (TDP1): qHTS in cells in presence of CPT | chicken DT40 Tdp1-/-;hTDP1 cells + 20 nM CPT, ATP luminescence, 48 h | Potency, µM (titrated, usually from 46.2 µM), inactives show at the highest dose activity change, negative = growth inhibition, actives largely listed as inhibitors | 420,000 tested, 12% active | AID 686979, 2013; further: potency means the concentration at half of the fitted maximal effect; on the % scale 0 is the no-effect control and ±100 the full control effect; nearly all actives have a fitted effect of over 55% in size
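Chicken DT40 Tdp1-/- cells complemented with human TDP1, 400 cells/well, exposed to compounds plus 20 nM camptothecin for at least 48 h at 37 C; viability read as ATP content by CellTiter-Glo luminescence.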
IL1B secr inh: qHTS for Inhibitors of Inflammasome Signaling: IL-1-beta AlphaLISA Primary Screen | THP-1 LPS/ATP IL-1B secretion, AlphaLISA, 16 h; hits give low values | activity change, % at 57.5 µM | 360,000 tested, 4.7% active; in the data active means activity change below about -50%; inconclusive means mostly about -30% to -49%; further: on the % scale 0 is the no-effect control and ±100 the full control effect
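THP-1 cells pretreated 1 hr with compounds (up to 57.5 uM final), then stimulated with LPS (250 ng/mL final) plus ATP (1.25 mM final); secreted IL-1B measured by AlphaLISA after 16 hr, decreased signal indicating inhibition.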
TDP1 cell noCPT: qHTS for Inhibitors of human tyrosyl-DNA phosphodiesterase 1 (TDP1): qHTS in cells in absence of CPT; 420,000 tested, 15% active; Potency, µM (highest dose often 46.2 µM), for inactives: at the top dose activity change, negative = growth inhibition, usual class: inhibitors; DT40 Tdp1-/- hTDP1 cells, no CPT, ATP luminescence, 48 h; further: potency means the concentration at half of the fitted maximal effect; on the % scale 0 is the no-effect control and ±100 the full control effect; nearly all actives have a fitted effect of over 55% in size
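Chicken DT40 Tdp1-/- cells stably complemented with human TDP1 were seeded at 400 cells/well with DMSO in place of 20 nM camptothecin. After compound pinning, cells grew at least 48 hr at 37 °C; viability read by CellTiter-Glo luminescence.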
TGFb inhibitor: qHTS for Inhibitors of TGF-b | HepG2 CAGA-GFP TGF-b/SMAD3 reporter, GFP fluorescence, 18 h; TGF-beta stimulated, 500 pg/mL final | Potency, µM (doses to about 46.1 µM), without a hit: at the top dose activity, negative = inhibition, hits mostly inhibitors | 410,000 tested, 1.2% active | AID 588855, 2011; further: potency means the concentration at half of the fitted maximal effect; on the % scale 0 is the no-effect control and ±100 the full control effect; nearly all actives have a fitted effect of over 65% in size
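Read-out: total well GFP (ex488/em500-530) summed from mean per-cell fluorescence. Cells: HEPG2 CAGA-GFP, 1% FBS DMEM, 18 h at 37 degrees C with 500 pg/mL final TGF-beta. Unstimulated wells served as the full-inhibition control; stimulated DMSO wells = 0%.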
HepG2 tox: qHTS for Inhibitors of TGF-b: Cytotox Counterscreen. AID 588856, 2011. Potency, µM (doses to about 46.1 µM), inactives show at the top dose activity change, negative = cytotoxicity, usual class: cytotoxic. HepG2 CAGA-GFP viability, ATP luminescence, 18 h. 410,000 tested, 0.76% active; further: potency means the concentration at half of the fitted maximal effect
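HepG2 CAGA-GFP cells (1000/well, DMEM with 1% FBS) received compound, then TGF-beta at 500 pg/mL final, and were incubated 18 hours at 37 degrees C. Viability was read by CellTiter-Glo luminescence. Media-only wells were set as complete cell-killing and DMSO as no toxicity.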
TDP1 inh: qHTS Assay for Inhibitors of Tyrosyl-DNA Phosphodiesterase (TDP1); Tyrosyl-DNA phosphodiesterase 1 (Homo sapiens), Q9NUW8; recombinant TDP1, AlphaScreen DNA substrate cleavage; Potency, µM (titrated, usually from 130 µM), inactives show top-dose activity change, negative = inhibition, usual class: inhibitors; 350,000 tested, 0.28% active; further: potency means the concentration at half of the fitted maximal effect; on the % scale 0 is the no-effect control and ±100 the full control effect; nearly all actives have a fitted effect of over 40% in size
Target sequence (Q9NUW8 whole entry, looked up): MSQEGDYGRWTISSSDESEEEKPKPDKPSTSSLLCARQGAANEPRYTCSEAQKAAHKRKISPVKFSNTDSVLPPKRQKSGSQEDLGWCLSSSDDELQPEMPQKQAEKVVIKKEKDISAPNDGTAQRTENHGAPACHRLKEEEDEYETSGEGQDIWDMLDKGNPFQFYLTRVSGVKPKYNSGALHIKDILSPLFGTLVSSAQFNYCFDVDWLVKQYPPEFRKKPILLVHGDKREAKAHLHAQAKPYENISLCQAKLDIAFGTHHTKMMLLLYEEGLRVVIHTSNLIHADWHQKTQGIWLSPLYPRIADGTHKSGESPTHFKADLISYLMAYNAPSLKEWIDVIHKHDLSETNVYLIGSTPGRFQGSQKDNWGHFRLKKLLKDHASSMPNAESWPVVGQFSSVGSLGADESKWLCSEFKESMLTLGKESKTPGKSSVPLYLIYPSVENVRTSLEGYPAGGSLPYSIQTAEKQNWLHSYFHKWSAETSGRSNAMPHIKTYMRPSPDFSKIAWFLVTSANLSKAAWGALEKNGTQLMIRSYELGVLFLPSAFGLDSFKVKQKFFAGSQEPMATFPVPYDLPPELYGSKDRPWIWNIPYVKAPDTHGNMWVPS
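Recombinant human Tdp1 (E. coli-expressed, 1 nM final) preincubated with compounds 15 min at room temperature, then 5'-biotin/3'-phosphotyrosine-FITC DNA substrate (15 nM final) added for 5 min. AlphaScreen beads (10 ug/ml final) added 10 min; cleavage lowers signal.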
* marks the source's active call; other numbers are inactive results; ? = inconclusive; . = no result shown; [ ] = dose if it differs, or a comment. Only some compounds are listed: those with a hit (about 19% of all), similar ones and a draw of the others. Unless noted, the call rests on the fitted dose curve; in most records, active means well fitted curve in the direction sought with a large enough effect; inconclusive means small, poorly fitted or top-dose-only effect, or another doubt; inactive means no such curve, though single readings can be large; an effect the other way counts as inactive or inconclusive.

SMILES	DT40 TDP1 CPT	IL1B secr inh	TDP1 cell noCPT	TGFb inhibitor	HepG2 tox	TDP1 inh
CCNC(=O)C1(C)CCCN(Cc2csc3ccccc23)C1 (centres undefined)	?	0	-30%	11%	-4%	.
CN(C)c1ccc(/C=C/c2ccnc3ccc(-c4ccccc4)cc23)cc1	?	.	14µM*	14%	5%	.
O=C(Nc1ccc(Cl)c(-c2nc3ccccc3[nH]2)c1)c1ccc2c(c1)OCO2	?	31	23µM*	-50%	-13%	5%
Cc1oc(-c2ccccc2F)nc1CN1CCC(C(=O)NCc2cccnc2)CC1	1%	12	2%	-14%	-3%	3%
O=C(NC[C@@H]1CCCN2CCCC[C@H]12)c1cnn(-c2nccc(-c3ccco3)n2)c1C1CC1	4%[9.04 µM]	.	-4%	.	.	.
CCOC(=O)c1ccc(NC(=S)NCc2ccccc2)cc1	-21%	-8	?	-23%	-18%	.
Cc1ccc(C)c(OCC(O)CN2CCc3ccccc3C2)c1C (centres undefined)	6.5µM*	0	3.7µM*	?	-23%	.
CC(=O)Nc1ccc(OCC(O)Cn2c(C)nc3ccccc32)cc1 (centres undefined)	?	13	?	0%	-3%	0%
Cc1cccc(NC(=O)CSc2nc(C3CC3)nc3ccccc23)c1	?	-26	?	-3%	-22%	-6%
Cc1ccc(/C=N/NC(=O)CCCOc2ccc(Cl)cc2Cl)cc1[N+](=O)[O-]	-17%	0	-27%	-12%	-41%	2%
Cc1nn(CCCC(=O)Nc2c(F)cc(F)cc2Br)c(C)c1[N+](=O)[O-]	2%	7	-8%	2%	6%	8%
O=S(=O)(c1ccc(Oc2ccc(Cl)cc2)c(S(=O)(=O)N2CCCCC2)c1)N1CCCCC1	?	13	15µM*	0%	-20%	2%
Cc1ccsc1CNCc1cc(Cl)ccc1O	-27%	-19	-23%	0%	-3%	0%
CCOC(=O)/C(=C\c1cccnc1)C(=O)c1cc(C(C)=O)c(Nc2ccccc2)s1	2.1µM*	-103*	1.8µM*	2.8µM*	-89%	-2%
Cc1ccc2nc3c(cc(C(=O)NCCN4CCOCC4)c(=N)n3CCCN3CCOCC3)c(=O)n2c1	-7%	-8	-14%	13%	-1%	.
CC(C)CCn1nnnc1CN1CCN(C(c2ccccc2)c2ccccc2)CC1	?	3	18µM*	?	-19%	5%
CN(C)CCN1C(=O)c2ccccc2N(C)c2ccccc21	-24%	.	?	.	.	2%
CCOC(=O)c1cnc2ccc(Cl)cc2c1Nc1ccc(S(=O)(=O)Nc2ncccn2)cc1	-20%	27	-15%	24%	5%	-2%
CCc1cnc2c(c1SC(C(C)=O)C(=O)N(C)C)c(=O)n(C)c(=O)n2C (centres undefined)	23µM*	.	?	0%	3%	-5%
Cc1nc(C(=O)N2CCCC(N3CCN(c4ccccc4C)CC3)C2)cs1 (centres undefined)	15µM*	4	?	8%	-2%	1%
CN(CC(=O)Nc1ccc(Cl)cc1F)S(=O)(=O)c1ccc2c(c1)n(C)c(=O)c(=O)n2C	-10%	.	-14%	-5%	-4%	4%
O=C(/C=C/c1ccccn1)c1cc(Cl)cc(Cl)c1O	?	-80*	?	-25%	-30%	5%
COc1ccccc1CCC(=O)OCC(=O)Nc1ccc(C(N)=O)cc1	15µM*	19	-99%	8%	2%	5%
O=C1CC(NS(=O)(=O)c2ccccc2)CN1c1ccc2c(c1)OCCO2 (centres undefined)	-6%	12	?	4%	8%	.
CCCCn1c(N)c(N(CC(C)C)C(=O)c2ccc(S(=O)(=O)N3CCCCC3)cc2)c(=O)[nH]c1=O	-1%	-1	-11%	0%	-3%	-8%[0.505 µM]
SMILES	DT40 TDP1 CPT	IL1B secr inh	TDP1 cell noCPT	TGFb inhibitor	HepG2 tox	TDP1 inh
Fc1cccc(CNc2ncnc3cc(Cl)ccc23)c1F	16µM*	15	10µM*	?	-36%	.
CCOc1ccc(OCc2ccc(C(=O)N3N=C(C(F)F)CC3(O)C(F)F)o2)cc1 (centres undefined)	?	4	?	-27%	-39%	-2%
COCCN1C(=S)NC(c2cccc(C(F)(F)F)c2)C(C(=O)N2CCOCC2)=C1C (centres undefined)	6%	3	-12%	17%	-1%	0%
Cc1ccc(NS(=O)(=O)c2cc3c(cc2C)OCC(=O)N3)cc1C	.	.	.	.	.	1%
O=C(c1ccc2c(c1)N(Cc1ccccc1F)C(=O)c1ccccc1S2(=O)=O)N1CCC(Cc2ccccc2)CC1	16µM*	.	21µM*	4%	-15%	-6%
CC(=O)Nc1cccc(NC(=O)c2cccc(OCc3ccccc3)c2)c1	21µM*	68	18µM*	-14%	-22%	.
CCCCOC(=O)c1ccc(OC(=O)c2sc3ncn(Cc4cccc(F)c4)c(=O)c3c2C)cc1	-10%	.	-17%	-10%	-22%	3%
CN(C)c1ccc(NC(=O)Cn2nnc3sc4c(c3c2=O)CCC(C(C)(C)C)C4)cc1 (centres undefined)	?	.	?	-4%	0%	5%
O=C(Nc1ccc(C2=NCCN2)cc1)c1ccc(C(=O)Nc2ccc(C3=NCCN3)cc2)c([N+](=O)[O-])c1	6.5µM*	-6	6.5µM*	4%	27%	-4%
Cn1c(=O)c2[nH]c(Cc3cccc(O)c3)nc2n(C)c1=O	-9%	10	?	0%	2%	.
COc1ccc(C2(c3ccc(OC)cc3)NC(=O)N(CC(=O)N(C)C3CCC(C)CC3)C2=O)cc1 (centres undefined)	-27%	-56*	-14%	?	12%	0%[56.1 µM]
Cc1ccc(-c2noc(-c3nnn(CC(=O)Nc4cc(Cl)ccc4C)c3N)n2)cc1	20%	.	1%	.	7%	8%
